Results reported in PubChem BioAssay (NCI).
Compounds without any hit were thinned out: in the full panel of roughly 83,000, 20% have a hit.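 48-hour exposure, single concentration, 96-well plates; percent growth endpoint where 0 means no net growth. Active: below 10.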 Calls of active or inactive are those of the source.

Test system: MDA-MB-435 melanoma
Assay: NCI-60 one-dose screen, 48 h (100 = growth as untreated, 0 = no growth, -100 = all killed)
Settings: 10 µM unless noted

| SMILES | growth |
| --- | --- |
| C#CCOc1cc(N(CC)CC)ccc1C(C(=O)NC(C)(C)C)N(C(=O)C1CCc2cc(F)ccc2O1)c1ccc(F)c(Cl)c1 (stereo unspecified) | 65.7% (inactive) |
| COc1cc2c(c(OC)c1OC)C(=O)CC(c1cccc(NC(=O)c3cc(NC(=O)[C@@H](N)CO)ccc3C)c1)O2 (stereo partly specified) | 120% (inactive) |
| O=C(O)Cn1c(O)c(/C=C2/C=c3cc4c(cc3=NC2=O)OCCO4)sc1=S | 102% (inactive) |
| CC(C)CSc1nc(NCCc2c[nH]c3ccccc23)c(C#N)c(-c2ccc(Cl)cc2)n1 | 72.5% (inactive) |
| C=C1CCC2C3(C)COC(c4ccccc4)OC3CCC2(C)C1CC(Sc1ccccc1)C1=CCOC1=O (stereo unspecified) | 45.8% (inactive) |
| O=C1c2c(c3c4cc(F)ccc4oc3c3[nH]c4ccc(Br)cc4c23)C(=O)N1O | 37.1% (inactive) |
| C#C[C@]1(O)CC[C@H]2[C@@H]3CC=C4c5sc(-c6ccc(O)c(O)c6)nc5CC[C@]4(C)[C@H]3CC[C@@]21C | -62.3% (active) |
| COc1ccc(N2N=C(c3ccc4c(c3)OCO4)CC2c2cccc(NC(=O)CCCNS(=O)(=O)c3ccc(F)cc3)c2)cc1 (stereo unspecified) | 63.2% (inactive) |
| CN(C)CCn1c2ccccc2c2nc3cc(C(F)(F)F)ccc3nc21 | 40.3% (inactive) |
| O=C(COc1ccc(NC(=O)Nc2ccc(Cl)c(Cl)c2)cc1)N=Nc1c(O)[nH]c2ccccc12 | -63.8% (active) |
| CC1(C)CC[C@]2(C(=O)O)CC[C@]3(C)C(=CCC4[C@@]5(C)C[C@@H](O)[C@@H]6OC(c7cccc(Br)c7)OC[C@@]6(C)C5CC[C@]43C)C2C1 (stereo partly specified) | 61.2% (inactive) |
